D1 ag – Allosteric Agonists of the Human D1 Dopamine Receptor: qHTS; AID 504660, 2011; hit rate 1% among 360,000; D(1A) dopamine receptor (Homo sapiens), P21728; HEK293 T-REx D1 cells, calcium flux, agonist mode; activation, % at 2 µM; in the data active = activation above about 30%; note: 0% is about no effect
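Agonism was scored from calcium flux recorded over 180 s (1 read/s) after pintool compound addition, following a 10-cycle baseline. Cells were inducible force-coupled HEK293 TREx D1, plated overnight at 30 C and loaded with no-wash calcium dye.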
D1 antag – Antagonist of Human D 1 Dopamine Receptor: qHTS; HEK293 TREx D1 cells, calcium flux, dopamine EC80; active compounds read low; activity change, negative = inhibition, % at 10 µM; AID 504652, 2011; D(1A) dopamine receptor (Homo sapiens), P21728; hit rate 3.2% among 360,000; in the data active = activity change below about -30%; note: % is set by controls: 0 for no effect and ±100 for the full control effect
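Tetracycline-induced HEK293 T-REx cells with force-coupled D1 receptor were loaded with a no-wash calcium dye. Compound was added after a 10 s baseline and read kinetically for 180 s; EC80 dopamine was then added and calcium flux followed another 180 s.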
D1 PAM – Potentiators of Human D1 Dopamine Receptor: qHTS; D(1A) dopamine receptor (Homo sapiens), P21728; HEK293 TREx D1 cells, calcium flux, dopamine EC20 potentiation; potentiation, % at 10 µM; hit rate 0.036% among 360,000; AID 504651, 2011; in the data active = potentiation above about 30%; note: 0% is about no effect
USP2a inh – qHTS Assay for Inhibitors of Ubiquitin-specific Protease USP2a Using CHOP2 as the Reporter | Ubiquitin carboxyl-terminal hydrolase 2 (Homo sapiens), O75604 | USP2 core, Ub-CHOP2 coupled fluorogenic reporter, 485/531 | Potency, µM (top dose mostly 38.3 µM), for inactives: at the highest dose activity change, negative = inhibition, hits mostly inhibitors | hit rate 0.01% among 330,000 | AID 463254, 2010;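 note: potency is the fitted concentration of half-maximal effect; plate controls were DMSO wells for no effect and full inhibition by NEM control for full effect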
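Cell-free coupled assay: 10nM USP2 core preincubated 30min RT with compound in Tris-HCl pH 8.0/CaCl2/CHAPS buffer, then 25nM Ub-CHOP2 and 25nM reporter substrate; fluorescence (Ex 485/Em 531) read after 60min RT, normalized to NEM inhibition, concentration-response curves fitted.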
GALK inh – qHTS Assay for Inhibitors of Human Galactokinase (GALK); Potency, µM (highest dose often 57.5 µM), without a hit: top-dose activity change, negative = inhibition, actives largely listed as inhibitors; Purified GALK, Kinase-Glo residual ATP luminescence; AID 1868, 2009; hit rate 0.007% among 270,000; P51570; note: potency is the fitted concentration of half-maximal effect; % is set by controls: 0 for no effect and ±100 for the full control effect
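Quantitative HTS: GALK 5 nM, ATP 35 uM, galactose 100 uM, 1 h room temperature, then luciferase-based ATP detection.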
Eya2 phos inh – qHTS Assay for Inhibitors of the Phosphatase Activity of Eya2; Potency, µM (series often up to 76.9 µM), for the others: top-dose activity, negative = inhibition, actives largely listed as inhibitors; hit rate 0.006% among 330,000; Protein phosphatase EYA2 (Homo sapiens), O00167; recombinant Eya2, OMFP fluorescence dephosphorylation (OMFP is methylfluorescein phosphate); note: potency is the fitted concentration of half-maximal effect; % is set by controls: 0 for no effect and ±100 for the full control effect
Target sequence (O00167 whole entry, looked up): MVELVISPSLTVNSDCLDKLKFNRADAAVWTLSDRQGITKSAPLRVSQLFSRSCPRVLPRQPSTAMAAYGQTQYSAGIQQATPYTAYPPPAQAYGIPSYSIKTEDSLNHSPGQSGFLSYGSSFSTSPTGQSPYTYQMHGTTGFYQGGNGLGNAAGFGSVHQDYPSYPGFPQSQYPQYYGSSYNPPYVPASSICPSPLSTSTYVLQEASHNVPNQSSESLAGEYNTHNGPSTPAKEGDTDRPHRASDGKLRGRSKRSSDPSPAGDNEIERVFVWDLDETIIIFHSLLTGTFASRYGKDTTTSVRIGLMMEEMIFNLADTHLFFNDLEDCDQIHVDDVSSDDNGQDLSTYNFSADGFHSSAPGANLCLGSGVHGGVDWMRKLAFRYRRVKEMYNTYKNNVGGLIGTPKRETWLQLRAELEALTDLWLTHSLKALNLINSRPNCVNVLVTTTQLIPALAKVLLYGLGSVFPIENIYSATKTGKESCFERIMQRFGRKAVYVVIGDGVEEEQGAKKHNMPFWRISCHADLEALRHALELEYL
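Eya2 protein (added as 0.2 uM solution) was preincubated with compound for 10 min at ambient temperature in 50 mM HEPES pH 7.5, 50 mM NaCl, 5 uM MgCl2, 0.05% BSA, 1 mM DTT. OMFP (added at 50 uM) then reacted 10 min; fluorescence read at 485/525 nm.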
Starred values were filed as active, the others as inactive; ? = inconclusive; · = no result shown. Only some compounds are listed: those with a hit (about 3.9% of all), similar ones and a draw of the others. Unless noted, calls come from the whole dose curve; as a rule, active = well fitted inhibition curve with a large enough effect; inconclusive = small, poorly fitted or top-dose-only effect, or effect the other way; inactive = flat fitted curve, though single readings scatter.

SMILES	D1 ag	D1 antag	D1 PAM	USP2a inh	GALK inh	Eya2 phos inh
Cc1ccc(Cl)cc1N1CCN(CCCNC(=O)c2ccc3nc(N4CCCCC4)sc3c2)CC1	1	-3	2	·	·	·
CCCCCNc1nc2sc3c(c2c(=O)n1-c1cccc(Cl)c1)CCN(C)C3	0	-85*	-5	-5%	-1%	8%
CC(C)NC(=O)c1ccc(CN2CCC(Cc3ccccc3)CC2)cc1	6	29	-8	1%	2%	3%
COc1cc(/C=N/N2C(=O)CSC2=S)cc(Br)c1O	44*	-2	3	2%	1%	25%
COc1ccccc1NC(=O)c1ncn(-c2ccccc2)n1	1	-14	0	·	·	·
O=C(O)Cc1ccc(NC(=O)Nc2cccc(Cl)c2)cc1	0	-51*	-5	1%	-5%	-1%
COc1cccc(CNC(=O)CSc2n[nH]c(-c3ccccc3Cl)n2)c1OC	3	-4	-3	·	·	·
Cc1ccccc1N1CCN(C2CCCN(C(=O)c3cc(CC(C)C)nn3C)C2)CC1 (configuration not stated)	3	-32*	-6	-1%	-1%	1%
COc1ccc(NC(=O)c2cccc(S(=O)(=O)N3CCc4ccccc43)c2)cn1	11	-31*	0	-1%	12%	-14%
O=C1c2cccc3c([N+](=O)[O-])ccc(c23)C(=O)N1c1ccccn1	4	-42*	-11	9%	-6%	6%
Cc1ccc(C)c(N2CCN(CCCNC(=O)Cn3cccc3C(=O)c3ccccc3C)CC2)c1	26	-36*	-6	0%	0%	-4%
O=C(O)c1ccc(Sc2ccccn2)c([N+](=O)[O-])c1	2	-4	3	2%	2%	7%
O=C(Cn1c(=O)oc2ccccc21)Nc1cccc(Cl)c1	3	0	0	2%	·	-5%
Cn1cnnc1SCC(=O)c1c(N)n(Cc2ccccc2)c(=O)n(C)c1=O	0	-60*	-7	3%	-2%	1%
CCOC(=O)c1ccc(-c2ccc(/C=C(\C#N)c3nc4ccc(C)cc4[nH]3)o2)cc1	270*	8	1	·	·	·
COC(=O)CCCC(=O)Nc1ccc(Br)cc1	3	-1	5	3%	·	-8%
Oc1ccc(Br)cc1CNc1cnc2ccccc2c1	8	-6	-3	-2%	4%	-2%
Cc1cc(C)c(NC(=O)C(C)N2CCCCCC2)c(C)c1 (configuration not stated)	8	1	2	-2%	0%	?
Cc1[nH]c(=O)[nH]c(=O)c1C1N2CC3(C(C)C)CN1CC(C(C)C)(C2)C3=O (configuration not stated)	-1	9	-1	·	·	·
O=C(/C=C/c1ccc2c(c1)OCO2)NCCSCc1cccc(Cl)c1	6	-31*	-10	-1%	·	-3%
CCOc1ccccc1CNC(=O)CCc1c(C)nn(-c2ccc(N3CCCCC3)nn2)c1C	4	-18	-3	·	·	·
Cc1ccc(C(=O)O[C@H](C(=O)O)[C@@H](OC(=O)c2ccc(C)cc2)C(=O)O)cc1 (tested in a mixture with another compound)	·	·	·	·	·	12%
COc1ccc(NC(=O)CN2C(=O)CC(C)(C)S(=O)(=O)c3ccccc32)cc1	1	-33*	-8	1%	2%	6%
Cc1ccc(C(=O)n2nc(C)c(S(=O)(=O)N3CCCCCC3)c2C)cc1C	4	-15	-3	·	·	·
O=C(NCC(c1ccc2c(c1)OCO2)N1CCN(c2ccccc2)CC1)C(=O)Nc1ccccc1 (configuration not stated)	2	-2	0	·	·	·
O=C(NCc1ccccc1)c1ccc(Cl)cc1	2	-2	-1	9%	-2%	9%
Cc1cc(/C=C2\SC(=O)NC2=O)c(C)n1-c1ccc(N2CCOCC2)cc1	12	2	-3	-9%	0%	-5%
COC(=O)CC1C(=O)NCCN1C(=S)Nc1ccc(F)cc1 (configuration not stated)	2	-37*	-5	-1%	1%	1%

Compound activity: PubChem, National Center for Advancing Translational Sciences (NCATS)
